According to PubChem BioAssay AID1159580 (chemical genetic matrix, 2015):
The campaign covered roughly 5,500 compounds. About 2,000 (36%) were called active. About 18% were inconclusive and are not listed. Cut-off read from the data, not from the text of the source: active = normalized growth mostly below about 0.91 (no sharp cut-off); inconclusive = no clear call, values can overlap the other calls; inactive = mostly above about 0.92. The list shows a part of the results.

Test: chemical genetic growth profiling, strain panel (AID 1159580);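 note: tested at 20 µM; growth read once vehicle control cultures reached saturation at 30 °C; 1 = growth at the plate median or of vehicle wells; lower values mean less growth of the strain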
Details: S. cerevisiae deletion strains, growth OD

Measured: normalized growth

COC(=O)C1=C(C)NC(C)=C(C(=O)OCC(C)C)C1c1ccccc1[N+](=O)[O-] (centres undefined)
active: locus YAL021C, strain ccr4, hits give low values 0.0808 | locus YAL026C, strain drs2, hits give low values 0.216 | locus YAL030W, strain snc1, hits give low values 0.239 | locus YBL061C, strain skt5, hits give low values 0.19 | locus YBR009C, strain hhf1, hits give low values 0.224 | locus YBR023C, strain chs3, hits give low values 0.176 | locus YBR231C, strain swc5, hits give low values 0.212 | locus YBR279W, strain paf1, hits give low values 0.451 | locus YCL011C, strain gbp2, hits give low values 0.257 | locus YCL016C, strain dcc1, hits give low values 0.462 | locus YCL069W, strain vba3, hits give low values 0.413 | locus YCR088W, strain abp1, hits give low values 0.39 | locus YDL005C, strain med2, hits give low values 0.193 | locus YDR001C, strain nth1, hits give low values 0.468 | locus YDR069C, strain doa4, hits give low values 0.0857 | locus YDR297W, strain sur2, hits give low values 0.167 | locus YDR334W, strain swr1, hits give low values 0.24 | locus YDR335W, strain msn5, hits give low values 0.814 | locus YDR392W, strain spt3, hits give low values 0.122 | locus YEL003W, strain gim4, hits give low values 0.463 | locus YEL037C, strain rad23, hits give low values 0.296 | locus YEL061C, strain CIN8 (second series), hits give low values 0.33 | locus YER015W, strain faa2, hits give low values 0.177 | locus YER016W, strain bim1, hits give low values 0.52 | locus YER155C, strain BEM2 (second series), hits give low values 0.259 | locus YFR010W, strain ubp6, hits give low values 0.382 | locus YGL167C, strain pmr1, hits give low values 0.214 | locus YGL173C, strain kem1, hits give low values 0.098 | locus YGL227W, strain vid30, hits give low values 0.769 | locus YGL240W, strain doc1, hits give low values 0.259 | locus YGL253W, strain hxk2, hits give low values 0.303 | locus YHR013C, strain ard1, hits give low values 0.209 | locus YHR027C, strain rpn1, hits give low values 0.164 | locus YHR030C, strain SLT2, hits give low values 0.472 | locus YHR079C, strain IRE1, hits give low values 0.385 | locus YHR142W, strain chs7, hits give low values 0.209 | locus YJL092W, strain hpr5, hits give low values 0.422 | locus YJL095W, strain BCK1 (second series), hits give low values 0.112 | locus YJL095W, strain BCK1, hits give low values 0.35 | locus YJL115W, strain asf1, hits give low values 0.424 | locus YJL129C, strain trk1, hits give low values 0.852 | locus YJL154C, strain vps35, hits give low values 0.344 | locus YJL164C, strain tpk1, hits give low values 0.16 | locus YJL166W, strain qcr8, hits give low values 0.177 | locus YJL187C, strain SWE1, hits give low values 0.206 | locus YJR066W, strain TOR1, hits give low values 0.57 | locus YKL160W, strain elf1, hits give low values 0.486 | locus YKR026C, strain gcn3, hits give low values 0.559 | locus YKR091W, strain srl3, hits give low values 0.589 | locus YLL001W, strain dnm1, hits give low values 0.42 | locus YLL026W, hits give low values 0.333 | locus YLL041C, strain sdh2, hits give low values 0.279 | locus YLR027C, strain aat2, hits give low values 0.22 | locus YLR113W, strain HOG1, hits give low values 0.308 | locus YLR221C, strain rsa3, hits give low values 0.342 | locus YLR258W, strain gsy2, hits give low values 0.209 | locus YLR262C, strain YPT6 (second series), hits give low values 0.114 | locus YLR320W, strain mms22, hits give low values 0.159 | locus YLR342W, strain FKS1, hits give low values 0.163 | locus YLR357W, strain rsc2, hits give low values 0.452 | locus YLR370C, strain arc18, hits give low values 0.273 | locus YLR384C, strain iki3, hits give low values 0.75 | locus YMR058W, strain fet3, hits give low values 0.0888 | locus YMR125W, strain sto1, hits give low values 0.462 | locus YMR129W, hits give low values 0.633 | locus YMR205C, strain PFK2, hits give low values 0.179 | locus YMR231W, strain pep5, hits give low values 0.141 | locus YNL071W, strain lat1, hits give low values 0.194 | locus YNL183C, strain NPR1, hits give low values 0.561 | locus YNL209W, strain ssb2, hits give low values 0.111 | locus YNL248C, strain rpa49, hits give low values 0.488 | locus YNL322C, strain KRE1 (second series), hits give low values 0.403 | locus YNR049C, strain mso1, hits give low values 0.551 | locus YOR070C, strain gyp1, hits give low values 0.492 | locus YOR083W, strain WHI5, hits give low values 0.43 | locus YOR106W, strain vam3, hits give low values 0.135 | locus YOR231W, strain MKK1, hits give low values 0.513 | locus YOR265W, strain rbl2, hits give low values 0.204 | locus YOR270C, strain vph1, hits give low values 0.153 | locus YPL051W, strain arl3, hits give low values 0.129 | locus YPL106C, strain sse1, hits give low values 0.299 | locus YPL240C, strain hsp82, hits give low values 0.242 | locus YPL256C, strain CLN2, hits give low values 0.415
inactive: locus YBR171W, strain sec66, hits give low values 0.898 | locus YDL040C, strain nat1, hits give low values 0.953 | locus YDR137W, strain rgp1, hits give low values 0.866 | locus YDR159W, strain sac3, hits give low values 0.958 | locus YDR195W, strain ref2 1.06 | locus YER111C, strain swi4, hits give low values 0.945 | locus YML120C, strain ndi1, hits give low values 0.978 | locus YOR001W, strain rrp6, hits give low values 0.952 | locus YOR080W, strain dia2, hits give low values 0.958 | locus YOR290C, strain snf2, hits give low values 0.912 | locus YPL078C, strain atp4, hits give low values 0.94
